Test results published in PubChem BioAssay.
Values joined by “and” are separate entries in the source; they are usually repeats but may differ in a detail not shown here. Equal entries are not always repeated. Active and inactive are the calls of the source.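 Rule for the calls, unless noted: active = thallium flux through the channel raised or lowered by more than 3 SD from vehicle-only wells, actives on both sides; inactive = the rest.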

Experiments:
[1] = Cy5 fluorescence interference with SSB-bound oligo, artefact control for HCV NS3 helicase inhibitor project, biochemical, NIH Clinical Collection, E. coli SSB (AID 743268; call rule not given here)
[2] = tested on: Hepatitis C virus NS3 helicase; assay: HCV NS3 helicase inhibitors, primary screen, biochemical, fluorescence polarization, NIH Clinical Collection (AID 743270; call rule not given here); details: NS3 helicase binding to Cy5-dT15 DNA, stronger effect = higher value, concentration not given here
[3] = target: Single-stranded DNA-binding protein (Escherichia coli (strain K12)) (UniProt P0AGE0); assay: E. coli SSB displacement from DNA, counter-screen for HCV NS3 helicase inhibitor project, biochemical, fluorescence polarization, NIH Clinical Collection (AID 743271; in the data active = inhibition above about 28%); details: stronger effect = higher value, concentration not given here
[4] = fluorescence interference in NS3h assay format, artefact control for HCV NS3 helicase inhibitor project, biochemical, NIH Clinical Collection (AID 743272; call rule not given here;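 note: HCV NS3 helicase with a Cy5 labelled single stranded DNA probe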); details: fluorescence interference counterscreen, stronger effect = lower value
[5] = modulation of C. elegans fzo-1 (AID 1259413; call rule not given here;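 note: fzo-1 mutant C. elegans worms in liquid wells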); details: C. elegans fzo-1 modulator screen, mean read-out; stronger effect = higher value
[6] = sensitizers of A549 cells to miR-34 induction, primary screen, imaging, A549 dox-inducible miR-34, nuclei and caspase counts (AID 1347080;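 active = compounds whose cell count with miR-34 switched on is under 0.7 times the count with it off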); details: A549 miR-34 inducible, Hoechst nuclei count, 48 h
F380Y = assay: modulators of BK channel variants, profiling panel, selectivity assay, cell-based, U2OS BacMam, thallium flux, beta subunits (AID 1259406); details: at 30 µM;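 note: initial slope of Thallos dye fluorescence rise after thallium is added; log ratio against the mean of 0.3% DMSO vehicle wells on the same plate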
F380Y/beta1 = assay: as above; details: at 30 µM
F380Y/beta2Delta = assay: as above; details: at 30 µM
F380Y/beta4 = assay: as above; details: at 30 µM
[7] = target: Calcium-activated potassium channel subunit alpha-1 (Homo sapiens) + Leucine-rich repeat-containing protein 26 (Homo sapiens) (UniProt Q12791+Q2I0M4); assay: as above; details: F380Y/Slo1WT/gamma1, at 30 µM
Sequence of Calcium-activated potassium channel subunit alpha-1 (Homo sapiens) + Leucine-rich repeat-containing protein 26 (Homo sapiens) (Q2I0M4 whole entry, looked up, one chain of several): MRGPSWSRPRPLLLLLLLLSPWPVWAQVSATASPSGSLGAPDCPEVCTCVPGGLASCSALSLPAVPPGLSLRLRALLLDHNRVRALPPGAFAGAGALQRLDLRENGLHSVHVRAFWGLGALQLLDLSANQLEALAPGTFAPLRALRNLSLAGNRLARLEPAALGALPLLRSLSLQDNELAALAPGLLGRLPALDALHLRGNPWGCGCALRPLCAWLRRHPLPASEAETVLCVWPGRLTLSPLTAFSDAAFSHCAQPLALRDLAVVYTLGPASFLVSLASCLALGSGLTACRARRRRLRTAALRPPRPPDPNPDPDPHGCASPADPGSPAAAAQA

R275C = assay: as above; details: at 30 µM
R275C/beta1 = assay: as above; details: at 30 µM
R275C/beta2Delta = assay: as above; details: at 30 µM
R275C/beta4 = assay: as above; details: at 30 µM
R275C/Slo1WT/beta2 = assay: as above; details: at 30 µM
[8] = liver-stage malaria parasite growth inhibition, primary screen, cell-based, HepG2, luciferase luminescence, HepG2 viability (AID 624349; in the data active = parasite load remaining mostly below about 12%, no sharp cut-off; inactive = mostly above about 10%;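 note: 100% = mean of DMSO negative control wells on the same plate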); details: P. berghei liver stage in HepG2, luciferase luminescence, concentration not given here; parasite load remaining: stronger effect = lower value; viability: measured here: HepG2 viability without parasites
[9] = differential killing of epithelial or mesenchymal cells, primary screen, imaging, PC-3E GFP, TEM4-18 mCherry, co-culture (AID 1345086;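 active = compounds killing one labelled cell type while sparing the other, by normalised counts and ratio limits, not self-fluorescent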;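 note: cells exposed to compound for 72 h before imaging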;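 for red/green cell ratio (normalised): normalised mesenchymal count divided by normalised epithelial count so high means epithelial killing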); details: imaging cell counts, at 1 µM
[10] = survival rescue of mitochondrial mutant cells in low glucose, primary screen, MELAS cybrids, Rieske KO mouse fibroblasts, CellTiter-Glo (AID 1508586;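 active = mean z-score across replicates of 1.96 or higher in either the MELAS or the Rieske mutant cell line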;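 note: z relative to plate mean and SD of compound and empty wells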)
[11] = stronger effect = lower value, cell number ratio, induced over uninduced
[12] = measured here: relative caspase fold change +Dox/-Dox
[13] = measured here: total cells with miR-34 induction, stronger effect = lower value
[14] = measured here: total cells without miR-34 induction

COC(=O)C[C@](O)(CCCC(C)(C)O)C(=O)O[C@@H]1C(OC)=C[C@]23CCCN2CCc2cc4c(cc2[C@H]13)OCO4
1670: cell count [6, 13]
1.16: fold change [6, 12]
inactive: fluorescence ratio [1] 1 | inhibition [2] -0.22% | inhibition [3] 1.18% | fluorescence ratio [4] 0.99 | mean signal [5] 211 | fold change [6, 11] 1.08 | log fold change Tl+ flux (F380Y) 0.0231 | log fold change Tl+ flux (F380Y/beta1) -4.2e-05 | log fold change Tl+ flux (F380Y/beta2Delta) -0.00992 | log fold change Tl+ flux (F380Y/beta4) 0.013 | log fold change Tl+ flux [7] -0.0674 | log fold change Tl+ flux (R275C) -0.0969 | log fold change Tl+ flux (R275C/beta1) -0.0403 | log fold change Tl+ flux (R275C/beta2Delta) -0.0559 | log fold change Tl+ flux (R275C/beta4) -0.045 | log fold change Tl+ flux (R275C/Slo1WT/beta2) 0.0211
1550: cell count [6, 14]

CNCC[C@H](Oc1cccc2ccccc12)c1cccs1
1.07: normalised cell number ([9]; measured here: epithelial PC-3E GFP cell survival)
101% and 64.7% and 0.245%: viability [8]
active: log fold change Tl+ flux (R275C/beta1) 0.207 | log fold change Tl+ flux (R275C/beta4) 0.129
10400: cell count [6, 13]
1: normalised cell number ([9]; measured here: mesenchymal TEM4-18 mCherry cell survival)
11200: cell count [6, 14]
inactive: parasite load remaining [8] 36.5% and 51.1% and -0.135% | fluorescence ratio [1] 0.96 and 0.95 | inhibition [2] 1.19% and -5.46% | inhibition [3] 2.98% and -4.33% | fluorescence ratio [4] 0.93 and 0.89 | mean signal [5] 220 | red/green cell ratio (normalised) ([9]; actives lie on both sides, counts scaled to control wells, 1 = unselective) 0.93 | fold change [6, 11] 0.93 | log fold change Tl+ flux (F380Y) -0.075 | log fold change Tl+ flux (F380Y/beta1) -0.085 | log fold change Tl+ flux (F380Y/beta2Delta) 0.0364 | log fold change Tl+ flux (F380Y/beta4) -0.0361 | log fold change Tl+ flux [7] 0.0212 | log fold change Tl+ flux (R275C) 0.0449 | log fold change Tl+ flux (R275C/beta2Delta) 0.066 | log fold change Tl+ flux (R275C/Slo1WT/beta2) 0.0145
4.69: fold change [6, 12]

CN1CCC[C@H]1c1cccnc1
inactive: parasite load remaining [8] 58.8% and 68.1% and 77.4% | fluorescence ratio [1] 1.1 | inhibition [2] -3.18% | inhibition [3] -0.48% | fluorescence ratio [4] 0.97 | mean signal [5] 289 | fold change [6, 11] 1 and 0.879 | log fold change Tl+ flux (F380Y) 0.0275 | log fold change Tl+ flux (F380Y/beta1) 0.0102 | log fold change Tl+ flux (F380Y/beta2Delta) 0.027 | log fold change Tl+ flux (F380Y/beta4) 0.0603 | log fold change Tl+ flux [7] -0.0145 | log fold change Tl+ flux (R275C) 0.033 | log fold change Tl+ flux (R275C/beta1) 0.0044 | log fold change Tl+ flux (R275C/beta2Delta) 0.0329 | log fold change Tl+ flux (R275C/beta4) -0.0173 | log fold change Tl+ flux (R275C/Slo1WT/beta2) -0.00315
1.38 and 3.3: fold change [6, 12]
92.8% and 95.3% and 105%: viability [8]
11100 and 11800: cell count [6, 13]
11100 and 13400: cell count [6, 14]

O=C1c2c(O)cc(O)cc2O[C@H](c2ccc(O)c(O)c2)[C@H]1O
91%: viability [8]
inactive: parasite load remaining [8] 112% | fluorescence ratio [1] 0.99 | inhibition [2] 1.19% | inhibition [3] -1.64% | fluorescence ratio [4] 0.99 | mean signal [5] 241 | log fold change Tl+ flux (F380Y) 0.0483 | log fold change Tl+ flux (F380Y/beta1) -0.0233 | log fold change Tl+ flux (F380Y/beta2Delta) 0.00163 | log fold change Tl+ flux (F380Y/beta4) 0.00589 | log fold change Tl+ flux [7] 0.0266 | log fold change Tl+ flux (R275C) -0.0716 | log fold change Tl+ flux (R275C/beta1) -0.00477 | log fold change Tl+ flux (R275C/beta2Delta) 0.0423 | log fold change Tl+ flux (R275C/beta4) 0.0387 | log fold change Tl+ flux (R275C/Slo1WT/beta2) -0.0121

NC(Cc1cc(I)c(Oc2ccc(O)c(I)c2)c(I)c1)C(=O)O (stereo not given)
1.58 and 0.636: fold change [6, 12]
9910 and 8890: cell count [6, 14]
inactive: parasite load remaining [8] 39.9% | fluorescence ratio [1] 0.99 | inhibition [2] -1.36% | inhibition [3] 1.81% | fluorescence ratio [4] 0.92 | mean signal [5] 230 | fold change [6, 11] 0.986 and 0.874 | z-score ([10]; MELAS cybrid survival, CellTiter-Glo 48 h, stronger effect = higher value) -0.101 | log fold change Tl+ flux (F380Y) 0.0253 | log fold change Tl+ flux (F380Y/beta1) 0.112 | log fold change Tl+ flux (F380Y/beta2Delta) 0.058 | log fold change Tl+ flux [7] 0.0742 | log fold change Tl+ flux (R275C) 0.047 | log fold change Tl+ flux (R275C/beta1) 0.0451
active: log fold change Tl+ flux (F380Y/beta4) 0.107 | log fold change Tl+ flux (R275C/beta2Delta) 0.136 | log fold change Tl+ flux (R275C/beta4) 0.254 | log fold change Tl+ flux (R275C/Slo1WT/beta2) -0.125
0.0136: z-score ([10]; Rieske KO mouse fibroblast survival, CellTiter-Glo 72 h)
106%: viability [8]
9780 and 7770: cell count [6, 13]

CN(C)C1C(=O)C(C(N)=O)=C(O)C2(O)C(=O)C3=C(O)c4c(O)ccc(Cl)c4C(O)C3CC12 (stereo not given)
inactive: parasite load remaining [8] 84.6% | fluorescence ratio [1] 1.05 | inhibition [2] -11.4% | inhibition [3] -1.24% | fluorescence ratio [4] 0.84 | mean signal [5] 261 | fold change [6, 11] 0.964 | log fold change Tl+ flux (F380Y) -0.0288 | log fold change Tl+ flux (F380Y/beta1) -0.00371 | log fold change Tl+ flux (F380Y/beta2Delta) -0.0136 | log fold change Tl+ flux (F380Y/beta4) 0.00837 | log fold change Tl+ flux [7] 0.0307 | log fold change Tl+ flux (R275C) -0.0571 | log fold change Tl+ flux (R275C/beta1) -0.0108 | log fold change Tl+ flux (R275C/beta4) -0.101 | log fold change Tl+ flux (R275C/Slo1WT/beta2) -0.0217
5650: cell count [6, 14]
1.22: fold change [6, 12]
103%: viability [8]
5440: cell count [6, 13]
active: log fold change Tl+ flux (R275C/beta2Delta) -0.203
